# S1P2 agonist: agonists of human S1P2 receptor; actives 0.46% (n = 97,000); AID 729; O95136; S1P2-expressing cell line, agonist reporter read-out; activation, % at 4.5 µM; in the data active = activation above about 16%;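 note: 0% = vehicle low control and 100% = maximal reference agonist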
# Target sequence (O95136 whole entry, looked up): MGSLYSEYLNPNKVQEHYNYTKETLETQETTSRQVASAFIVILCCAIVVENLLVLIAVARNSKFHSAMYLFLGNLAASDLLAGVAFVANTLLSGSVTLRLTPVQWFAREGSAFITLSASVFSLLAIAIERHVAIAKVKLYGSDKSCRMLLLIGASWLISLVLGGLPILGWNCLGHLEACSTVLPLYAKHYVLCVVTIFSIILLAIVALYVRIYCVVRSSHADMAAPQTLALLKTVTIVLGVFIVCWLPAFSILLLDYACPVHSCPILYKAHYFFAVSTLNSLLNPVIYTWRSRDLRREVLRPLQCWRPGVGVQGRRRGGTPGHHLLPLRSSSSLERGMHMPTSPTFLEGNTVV
# Mac1 fbg enh: increases human CD11b/CD18 adhesion to fibrinogen | K562 CD11b/CD18 adhesion to fibrinogen, ATPlite luminescence | actives 0.07% (n = 93,000) | AID 1499 | P05107+P11215 | activation, % at 10 µM;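 active = 10 µM primary screen giving 50% or more activity, confirmed by 40% or more on retest at that dose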
# GALR2 ag: activates the human galanin receptor 2 | O43603 | activation, % (no concentration beside the values) | actives 0.48% (n = 140,000) | AID 803 | GALR2-expressing cells, agonist activation read-out; in the data active = activation above about 5%, passing the limit was not always enough;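 note: 0% = vehicle buffer wells and 100% = reference agonist at full effect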
# Mac1 fbg inh: inhibitors of human CD11b/CD18 binding to fibrinogen; actives 0.54% (n = 93,000); AID 1497; P05107+P11215; inhibition, % at 10 µM; K562 CD11b/CD18 adhesion to fibrinogen, ATPlite luminescence; Mn2+ added to activate the integrin;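 active = primary inhibition of 50% or more at 10 µM, then 40% or more on retest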
# S1P2 blocker: blocks the human S1P2 receptor. AID 736. O95136. inhibition, % at 5 µM. actives 0.21% (n = 97,000). cell-based S1P2 antagonist assay, inhibition at 5 uM; in the data active = inhibition above about 45%;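 note: CRE beta-lactamase reporter cells expressing human S1P2 stimulated with S1P; 0% = agonist at EC80 alone and 100% = agonist plus reference antagonist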
# GALR2 antag: GALR2 (human) receptor antagonism; O43603; GALR2-expressing cells, antagonist mode; inhibition, % at 4 µM; actives 0.39% (n = 140,000);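 note: cells stimulated with galanin 1-16 at roughly its EC80; 0% = agonist challenge control and 100% = basal control without agonist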
# GALR2 blk conf: GALR2 (human) antagonism confirmed. shares compounds with GALR2 antag. GALR2-expressing cells, antagonist mode, inhibition. inhibition, % at 4 µM. actives 60% (n = 480). AID 866;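 note: cells stimulated with galanin at about its EC80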
# BLA inhib ctr: inhibits beta-lactamase reporter in GALR2 antagonist counterscreen; inhibition, % at 4.2 µM; shares compounds with GALR2 antag; actives 36% (n = 480); AID 867; CHO NFAT-BLA reporter, beta-lactamase FRET, thapsigargin-stimulated;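 active = inhibition above the mean inhibition across tested compounds plus 3 SD, cut at about 27% in these data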;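 note: 0% = 500 nM thapsigargin stimulated wells and 100% = unstimulated BSA only wells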
# Starred values were filed as active, the others as inactive; · = no result given. The list is not random: actives were taken first. Their share in the collection is about 1.5%. Cut-off read from the data, not from the text of the source, unless noted: active = inhibition above about 27%; inactive = the rest.
SMILES,S1P2 agonist,Mac1 fbg enh,GALR2 ag,Mac1 fbg inh,S1P2 blocker,GALR2 antag,GALR2 blk conf,BLA inhib ctr
O=C(c1ccccc1)c1ccc2nc(-c3ccc(NC(=O)c4ccccc4F)cc3)[nH]c2c1,-7.6,·,4.2,·,31.4,38.9*,31.1*,10.4
COc1ccc2[nH]c3c(NCc4ccco4)ncnc3c2c1,-9.8,-3.8,-2.4,39.3,-3.9,28.1*,22.6,8.1
COc1ccc(OC)c(NC(=O)C2CCCN(S(=O)(=O)c3cccc4nsnc34)C2)c1 (stereo unspecified),-5.2,·,-1.5,·,8.9,8.5,·,·
CCn1c2ccc(C)cc2c2nc3cc(C(=O)O)ccc3nc21,·,-1.0,-0.7,13.5,·,27.6*,33.5*,4.5
CNC1=C(N(C(C)=O)c2ccc(Br)cc2)C(=O)c2ccccc2C1=O,·,·,-1.1,·,·,0.7,·,·
COc1ccc(NC(=O)/C(Cl)=C(/Cl)S(=O)(=O)Cc2ccc(C)cc2)cn1,-10.8,-0.9,-0.1,7.6,90.2*,78.3*,92.7*,95.0*
CCNS(=O)(=O)c1cccc(C(=O)c2c(C)cc3ccccn23)c1,·,·,-1.6,·,·,2.1,·,·
CN(/N=C/c1ccc(O)cc1O)c1nc(-c2ccccc2)cc(-c2ccccc2)n1,·,25.4,0.0,-15.8,·,-13.7,·,·
CCOC(=O)C1=C(N)Oc2c(c(=O)[nH]c3ccccc23)C1c1ccccc1 (stereo unspecified),1.2,-1.6,1.9,-4.2,-5.9,-8.7,·,·
CCn1c(SCC(=O)Nc2nccs2)nnc1-c1ccc(S(=O)(=O)N2CCCCCC2)cc1,1.2,0.3,-0.5,16.2,6.5,5.7,·,·
CCOC(=O)COc1ccc(/C=C/[N+](=O)[O-])c(OCC(=O)OCC)c1,-0.5,·,-1.8,·,-13.2,27.2*,31.5*,13.8
O=C1C=CC(O)(c2cc(=O)c3c(O)cc(O)cc3o2)C=C1,·,·,-2.5,·,·,90.1*,82.6*,39.3*
CC(=O)c1c(C)[nH]c(C(=O)COC(=O)c2cc(S(=O)(=O)N(C)c3ccccc3)ccc2Cl)c1C,·,·,-1.2,·,·,28.0*,13.5,1.5
CCOc1ccc(C(=O)c2cc([N+](=O)[O-])ccc2N2CCOCC2)cc1,·,·,2.4,·,·,50.6*,30.0*,67.6*
COc1ccc(C(=O)Nc2sc3c(c2C(=O)NCc2ccco2)CCCC3)cc1OC,9.9,10.2,-1.5,-3.0,-3.1,1.7,·,·
CN=c1oc2ccc(Cl)cc2cc1C(N)=O,·,3.6,-1.0,-19.4,·,21.5,·,·
CC(=O)Nc1cc(N=Cc2ccc(O)cc2O)c(Cl)cc1Cl,·,·,-2.4,·,·,3.5,·,·
Cc1[nH]c2ccccc2c1-c1nc2ccccc2[nH]1,·,0.0,-1.5,-2.4,·,42.4*,49.3*,10.6
O=c1c(Cl)c(NCCCO)cnn1-c1nc2ccccc2[nH]1,-4.2,·,-2.6,·,29.8,35.8*,41.5*,37.2*
Cn1c(-c2c(N)n(CCc3ccccc3)c3nc4ccccc4nc23)nc2ccccc21,-7.7,-2.1,0.2,14.8,58.8*,36.1*,45.1*,54.1*
CCc1nnc(NC(=O)C=C(C)C)s1,-1.8,·,-4.5,·,5.7,27.7*,9.2,11.0
COc1c(Cl)cc(-c2noc(C)c2C(=O)NCCc2ccc(C)cc2)cc1Cl,-3.0,-7.5,-2.3,-8.5,0.5,4.5,·,·
CCc1nc(SCC(=O)Nc2cccc(C(F)(F)F)c2)c2c(=O)n(C)c(=O)n(C)c2n1,-3.0,-3.6,0.0,-36.4,2.4,-1.7,·,·
Cc1cc(Nc2cccc(Cl)c2)nc(NCc2ccccc2)n1,·,·,0.3,·,·,31.2*,51.2*,25.3
O=C(Nc1ccc(-n2nncc2-c2ccco2)cc1)c1cccc(F)c1,-2.2,0.7,-0.4,-31.8,-2.9,4.7,·,·
SMILES,S1P2 agonist,Mac1 fbg enh,GALR2 ag,Mac1 fbg inh,S1P2 blocker,GALR2 antag,GALR2 blk conf,BLA inhib ctr
Cn1cccc1Cc1nnc(SCC(=O)NC2CCCC2)n1-c1ccc(F)cc1,-1.7,-0.9,-3.9,2.8,-0.1,5.2,·,·
COc1ccc(Cl)cc1NC(=O)C1CCCN(S(=O)(=O)c2cccc3nonc23)C1 (stereo unspecified),-8.8,·,-1.0,·,5.7,31.0*,22.3,6.5
COc1ccccc1NS(=O)(=O)c1cc(C(=O)N2CC(C)CC(C)C2)ccc1C (stereo unspecified),1.1,0.4,0.6,9.3,-26.4,-9.3,·,·
O=c1c2c(-c3cccs3)csc2ncn1-c1ccc(Br)cc1,1.6,·,-0.4,·,-38.0,55.2*,13.4,8.1
O=C(/C=C/c1ccco1)Nc1ccccn1,·,-5.4,0.3,-5.8,·,-4.0,·,·
COc1cc(/C=C/C(=O)OCC(=O)N2CCc3ccccc3C2)ccc1O,·,·,1.2,·,·,19.0,·,·
CC(=O)c1ccc(NC(=O)c2cc3nc4c(c(C(F)(F)F)n3n2)CCCC4)cc1,-1.4,56.1,-0.6,-4.5,-19.2,30.9*,1.8,1.0
O=C(NCc1cccnc1)/C(=C\c1ccc(-c2ccc(Br)cc2)o1)S(=O)(=O)c1ccccc1,·,0.1,-0.5,28.4,·,36.9*,41.0*,27.4*
Cc1ccc(C)c(S(=O)(=O)N2CC(=O)N(CCc3ccccc3)C(=O)C2)c1,·,·,0.3,·,·,0.9,·,·
CCCn1c2ccccc2c2nnc(SC(CC)C(=O)Nc3sc4c(c3C#N)CCCC4)nc21 (stereo unspecified),-2.4,69.1,-1.9,-9.4,-22.8,5.7,·,·
COc1cccc(COc2cc3ccccc3nc2C)c1,-4.2,·,-1.9,·,57.3*,39.8*,36.7*,10.3
O=S1(=O)CCC(NC(=S)N2CCOCC2)C1 (stereo unspecified),·,·,-0.8,·,·,-12.2,·,·
Nc1nonc1C(=O)NCCNCc1ccccc1OCc1ccccc1F,-2.0,-0.6,-2.2,17.9,1.8,6.0,·,·
Cc1ccc(Nc2nc(-c3c(C)nc4ccccn34)cs2)cc1,-3.8,-3.8,-1.5,35.0,23.2,34.0*,40.1*,59.5*
CCCN(CCC)CC(O)Cn1cc(/C=C/C(=O)c2cccs2)c2ccccc21 (stereo unspecified),·,-3.6,0.9,-25.6,·,53.0*,31.9*,44.0*
COc1ccc(CC(=O)Nc2cccc(S(=O)(=O)N3CCCCCC3)c2)cc1OC,·,·,-0.8,·,·,27.6*,16.0,9.0
CCOc1ccc(C2C(C(=O)OC)=CN(CCOC)C=C2C(=O)OC)cc1,·,·,3.7,·,·,4.5,·,·
COC(=O)C1=C(C)NC(=S)N(C(C)=O)C1c1ccc(OC)c(OC)c1 (stereo unspecified),·,·,2.0,·,·,-0.4,·,·
CCCCN(C)CCn1c(=S)[nH]c2ncccc2c1=O,-3.0,-4.2,-4.0,1.4,-6.2,32.5*,10.2,-1.3
COc1cccc(CN2CCC(C(=O)N3CCN(c4ccccc4F)CC3)CC2)c1OC,·,·,-0.7,·,·,-2.5,·,·
C=CCn1c(SCc2c(Cl)cccc2Cl)nnc1-c1cccnc1,-0.4,-0.5,0.3,-2.1,-0.1,-11.6,·,·
